# Mcl1-Bid inh: Mcl-1/Bid binding inhibitors, primary screen, biochemical, TR-FRET, 1536-well. inhibition, % at 21.7 µM. Induced myeloid leukemia cell differentiation protein Mcl-1 (Homo sapiens), Q07820. 220,000 tested, 0.97% active. TR-FRET Mcl-1/Bid-Dy647 peptide binding. AID 1021, 2008;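 active = compounds that cut the binding signal by more than half at the single screening dose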;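 also: His-tagged Mcl-1 with europium anti-His antibody binding Bid BH3 peptide; 0% = Mcl-1 plus peptide wells and 100% = peptide-only wells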
# Target sequence (Q07820 whole entry, looked up): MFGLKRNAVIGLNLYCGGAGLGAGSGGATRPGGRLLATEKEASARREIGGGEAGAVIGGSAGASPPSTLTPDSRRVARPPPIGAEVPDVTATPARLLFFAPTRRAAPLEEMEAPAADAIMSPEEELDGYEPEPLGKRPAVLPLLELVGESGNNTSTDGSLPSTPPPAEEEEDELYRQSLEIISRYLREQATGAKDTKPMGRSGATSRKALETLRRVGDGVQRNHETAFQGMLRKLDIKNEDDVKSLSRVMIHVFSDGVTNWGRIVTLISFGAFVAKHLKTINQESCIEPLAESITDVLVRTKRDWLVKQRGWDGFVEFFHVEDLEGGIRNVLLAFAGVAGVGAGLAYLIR
# Bcl-xL primary: inhibitors of human Bcl-xL, primary screen, biochemical, fluorescence polarization, HTS; Bcl-2-like protein 1 (Homo sapiens), Q07817; GST-Bcl-xL / FITC-Bim BH3 peptide fluorescence polarization; inhibition, % at 10.9 µM; 320,000 tested, 0.7% active; AID 2129, 2009;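 active = inhibition above the mean of all tested compounds plus 3 SD, cutoff set per campaign, cut at about 30% in these data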;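 also: 0% = DMSO wells and 100% = unlabeled Bim-BH3 peptide competitor; inhibitors lower millipolarization by displacing the labeled peptide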
# Target sequence (Q07817 whole entry, looked up): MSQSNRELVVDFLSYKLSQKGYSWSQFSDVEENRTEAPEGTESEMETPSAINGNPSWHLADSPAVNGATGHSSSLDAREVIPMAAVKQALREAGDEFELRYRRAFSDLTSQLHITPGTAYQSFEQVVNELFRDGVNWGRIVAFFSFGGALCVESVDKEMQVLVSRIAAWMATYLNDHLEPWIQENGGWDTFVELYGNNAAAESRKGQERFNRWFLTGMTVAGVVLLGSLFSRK
# Bim-Mcl-1: inhibitors of Bim peptide binding to Mcl-1, primary screen, biochemical, bead-based flow cytometry, multiplex; Induced myeloid leukemia cell differentiation protein Mcl-1 (Homo sapiens), Q07820; Bim peptide-Mcl-1 binding; inhibition, % at 10 µM; 190,000 tested, 0.1% active; AID 1009, 2008; in the data active = inhibition above about 40%;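 also: 0% = no compound tracer wells and 100% = peptide blocker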
# MCL1 BIM primary: inhibitors of MCL1 binding to BIM-BH3, primary screen, biochemical, fluorescence polarization. 320,000 tested, 0.68% active. GST-MCL1 / FITC-Bim-BH3 fluorescence polarization. inhibition, % at 10.9 µM. AID 2057, 2009. Induced myeloid leukemia cell differentiation protein Mcl-1 (Homo sapiens), Q07820;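 active = inhibition above the mean inhibition of all tested compounds plus 3 SD, set per campaign, cut at about 40% in these data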;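 also: 0% = DMSO wells and 100% = unlabeled Bim-BH3 peptide control; higher means more loss of mP so more displacement of Bim peptide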
# Mcl1-Noxa inh: Mcl-1/Noxa binding inhibitors, primary screen, biochemical, TR-FRET, 1536-well. inhibition, % at 21.7 µM. 220,000 tested, 1.5% active. AID 1022, 2008. Induced myeloid leukemia cell differentiation protein Mcl-1 (Homo sapiens), Q07820. TR-FRET Mcl-1/Noxa peptide binding, 2 h;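 active = compounds that cut the protein-peptide binding signal by more than 50% relative to plate controls in a single-dose test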;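 also: His-tagged Mcl-1 with rhodamine Noxa BH3 peptide and terbium anti-His antibody; 0% = Mcl-1 plus Noxa peptide wells and 100% = peptide-only wells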
# GLD-1 TGE inh: GLD-1/TGE RNA complex disruptors, primary screen, biochemical, fluorescence polarization; 320,000 tested, 0.44% active; AID 2280, 2010; purified GLD-1 + fluorescein TGE RNA; Female germline-specific tumor suppressor gld-1 (Caenorhabditis elegans), Q17339; inhibition, % at 5.96 µM;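 active = percent inhibition above a per-plate cutoff, the plate mean of test compounds plus 3 SD, cut at about 30% in these data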;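 also: 0% = DMSO wells with GLD-1 and probe and 100% = wells lacking GLD-1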
# * = called active by the depositor; nt = no result shown. Compounds with a hit are over-represented: about 2.3% of the library has one in this group of screens.
SMILES,Mcl1-Bid inh,Bcl-xL primary,Bim-Mcl-1,MCL1 BIM primary,Mcl1-Noxa inh,GLD-1 TGE inh
Cc1cc(NC(=O)c2noc3c2CCc2ccccc2-3)no1,67*,2,0,-1,41,0
OC(CNCc1ccccc1C(F)(F)F)C(F)(F)F (centres undefined),-15,6,-1,3,15,3
Cc1cccc(N2CCN(S(=O)(=O)c3cc(-c4cc(C)no4)ccc3C)CC2C)c1 (centres undefined),nt,4,nt,5,nt,9
NS(=O)(=O)c1ccc(CCNC(=O)C(=O)c2c[nH]c3ccccc23)cc1,99*,4,-4,14,7,2
O=C(OC1CCCCC1)c1ccc2c(c1)C1C=CCC1C(C(=O)O)N2 (centres undefined),98*,nt,-1,nt,108*,nt
Cc1ccc(/C=N/Nc2ccnc3cc(Cl)ccc23)c(C)c1,63*,0,1,1,56*,0
O=C(NC1CC1)c1cc(Cl)ccc1[N+](=O)[O-],-121,4,-2,6,71*,6
Cc1cc2ccccc2n2c(SCC(=O)NCc3cccs3)nnc12,7,7,5,8,67*,4
Cc1sc(-n2c(C)cc(/C=C3\SC(=S)NC3=O)c2C)c(C#N)c1C,-56,-32,0,-56,75*,-31
Cc1cccc2sc(NNC(=O)c3cc(=O)c4ccccc4o3)nc12,-56,4,-5,-13,37,-8
CCOC(=O)C1=C(C)N(C)C(=O)NC1c1cc2c(cc1[N+](=O)[O-])OCO2 (centres undefined),8,23,1,18,51*,-1
Cc1ccccc1C(=O)N=c1ccn(-c2nc3ccccc3nc2NS(=O)(=O)c2ccc(F)cc2)cc1,nt,34*,nt,2,nt,5
COc1ccc(CCNC(=O)CSc2nn(-c3ccccc3)c(=S)s2)cc1,-29,2,nt,5,16,6
CCN1CCc2c(OCC(=O)N3N=C(c4cccs4)CC3c3ccc(F)cc3)cccc2C1=O (centres undefined),5,2,-5,2,-19,10
CCOCCn1c(=NC(=O)/C=C/c2ccccc2Cl)sc2cc(NC(C)=O)ccc21,61*,1,-1,1,31,10
CCOC(=O)N1CCN(C(=O)c2ccc3c(=O)n(Cc4ccc(OC)cc4)c(=S)[nH]c3c2)CC1,-35,23,9,34,18,18
COc1cc(CN2CCC(C(=O)NCC(C)(C)CN(C)C)CC2)ccc1OCc1ccccc1,nt,-3,nt,0,nt,-7
O=C(Cc1ccccc1)NC1CCSc2ccccc21 (centres undefined),nt,1,nt,-12,nt,-2
Cc1c(Cl)cnc(NC(=O)COC(=O)[C@H](C)NC(=O)c2ccccc2)c1Cl,nt,32*,nt,46*,nt,16
O=C(COC(=O)c1nc(Cl)ccc1Cl)NCc1ccc(Cl)cc1,nt,-2,nt,-4,nt,6
COc1ccccc1NS(=O)(=O)c1ccc(C(=O)OCC(=O)NCc2ccco2)cc1,-23,0,0,-11,55*,8
COC(=O)c1sc(-c2ccc(Cl)cc2)cc1NC(=O)c1ccccc1C(=O)O,4,3,nt,1,-18,8
Cc1cccc(Cl)c1OCCCn1ccnc1,nt,2,nt,-4,nt,0
CS(=O)(=O)c1ccc(C(=O)Nc2ccc(N3CCOCC3)cc2)c(Cl)c1,-40,3,-1,-1,12,-1
Cc1cccc(NC(=O)CN(C)S(=O)(=O)c2cccc3nsnc23)c1C,6,4,0,3,-17,-1
SMILES,Mcl1-Bid inh,Bcl-xL primary,Bim-Mcl-1,MCL1 BIM primary,Mcl1-Noxa inh,GLD-1 TGE inh
FC(F)(F)c1ccc(Cl)c(N/N=C/c2ccc(N3CCOCC3)s2)c1,-22,6,2,-2,67*,-7
COc1cc(Cl)cc(CN2CCC(CCC(=O)NC3CC3)CC2)c1OC,nt,6,nt,12,nt,8
O=C(NCC1CCCO1)c1cc2cc(Cl)ccc2[nH]1 (centres undefined),nt,1,nt,5,nt,3
CCOC(=O)N1CCN(c2cc(NCCC(=O)O)c3c4c(onc24)-c2ccccc2C3=O)CC1,-26,43*,27,33,73*,23
CC(=O)/C(=N\Nc1ccccc1)Sc1cccc2cccnc12,-10,4,-4,6,69*,1
COc1cc(N=Nc2cccc(S(N)(=O)=O)c2)c2ccccc2c1N,4,-26,nt,-58,67*,-120
COc1ccc([C@@H](OC)[C@@]2(Cc3ccc(O)cc3)N=C(N)N(C)C2=O)cc1,nt,-3,nt,7,nt,0
CS(=O)(=O)N1CCN(Cc2ccc(C(F)(F)F)cc2)CC1,52*,-5,0,-13,19,3
COc1ccccc1-c1nnc(NC(=O)c2ccc3c(c2)OCO3)s1,63*,-3,-2,-2,14,3
O=C(/C=C/Nc1ccc(F)c(Cl)c1)c1ccco1,-49,-1,0,-6,-6,3
COc1cc(/C=C2/S/C(=N/S(=O)(=O)c3ccccc3)NC2=O)c([N+](=O)[O-])cc1OC,21,40*,0,46*,29,20
Clc1ccc(SCCn2ccnc2)cc1,67*,5,0,3,6,-2
COC(=O)C1=C(O)/C(=C\c2ccc(CNC(=O)C(=O)Nc3ccc(C)c(C)c3)o2)N=C1C,34,18,7,28,55*,8
CC(=O)N1CCN(c2ncnc3sc(-c4ccccc4)cc23)CC1,6,-3,0,-4,21,8
COc1ccc(N(C)C(=O)C2CCCN2S(=O)(=O)c2cccc3nsnc23)c(OC)c1 (centres undefined),nt,3,nt,1,nt,2
O=C(NCc1ccccc1)c1sc(=S)n2c1[nH]c(=O)c1ccccc12,-21,9,1,15,52*,12
O=C(NCc1nnc(SCC(=O)N2CCCC2)o1)c1cccc(C(F)(F)F)c1,nt,4,nt,-2,nt,2
O=[N+]([O-])c1ccc(O)c(C=Nc2ccc3c(c2)OCO3)c1,-9,3,nt,-4,-4,4
N#C/C(=C(/O)CSc1nnc(Cc2cccs2)n1C1CCCCC1)c1nc2ccccc2[nH]1,-65,-2,7,-2,52*,-10
CCC(CC)C(=O)Nc1cccc(S(=O)(=O)c2cccc(NC(=O)C(CC)CC)c2)c1,-15,-2,44*,-2,2,8

# Screening data: PubChem BioAssay, several laboratories
